In ChEMBL document CHEMBL3988442, “University of Dundee, Small-Polar-MMV Screening Library” (2021):
Values joined by “and” are separate entries in the source; they are usually repeats but may differ in a detail not shown here. Equal values may be shown once. In all, about 34,000 compounds went through this assay and about 290 (0.85%) showed an effect of 50% or more. This is one part of a sample in which strong results are shown more often than they occur.

Tested on: Plasmodium falciparum
Test: Plasmodium falciparum sporozoite viability assay
Assay type: functional, organism-based
Design: scale not given: in the data most compounds retested in dose-response had high values

Cc1ccc(-c2nc(CN3CCc4cnc(C)nc4C3)no2)cc1
Percent Effect: 16.875%

Cn1cnc2cc(NC(=O)c3n[nH]c4c3CCC4)ccc21
Percent Effect (10 mM as filed; unlikely as a test dose): -48.98% and -33.08%

CCn1ncc2c1C(COC)CN(Cc1ccc(F)cc1)C2.O=C(O)C(F)(F)F.O=C(O)C(F)(F)F (stereo unspecified)
Percent Effect: 5.175%

CC(=O)Nc1nc2c(s1)C1(CCN(C)CC1)Nc1ccccc1S2
Percent Effect: 12.96%

CCC(=O)N1CCC(c2ncc(C(=O)Nc3ccccc3)c(C)n2)C1 (stereo unspecified)
Percent Effect: 8.085%

Cc1cnn(CC2CCCN2C(=O)c2ccccc2-n2cccn2)c1 (stereo unspecified)
Percent Effect: 9.109%

NC(=O)C1CCN(c2ccc3cc(Br)ccc3n2)C1 (stereo unspecified)
Percent Effect (10 mM as filed; unlikely as a test dose): -42.56% and -39.12%

Clc1ccc(OCCCN2CCN(c3cnccn3)CC2)cc1
Percent Effect: -11.56%

CC(Cn1ccnc1)NC(=O)C1(c2ccc(F)cc2)CCCC1 (stereo unspecified)
Percent Effect: 23.02%

Cn1cc(C(=O)N2C[C@@H]3CN(S(C)(=O)=O)CCO[C@@H]3C2)cn1
Percent Effect: -2.6%

Cc1cc(C)n(CC2CCCN2CCS(C)(=O)=O)n1 (stereo unspecified)
Percent Effect: 6.268%

CN(C)c1ccc(C(=O)N2CCCN(Cc3cnn(C)c3)CC2)nn1
Percent Effect: -1.596%

O=C1NC(=O)c2c3c(nc(O)c21)CCCC3
Percent Effect (10 mM as filed; unlikely as a test dose): -19.04% and -16.96% and 3.732%

c1cnc(-c2nc(CN3CCN(CC4CC4)CC3)cs2)nc1
Percent Effect (10 mM as filed; unlikely as a test dose): 84.72% and 73.85% and 60.32%

Cc1cccnc1C(Cc1ccsc1)NCc1cnc(N(C)C)nc1 (stereo unspecified)
Percent Effect: -1.422%

Cc1n[nH]c(C(=O)NCc2ccnc(OCC(F)(F)F)c2)c1Br
Percent Effect: -2.803%

Cl.NC[C@H]1CC[C@H](c2c(C(N)=O)sc3ccccc32)CC1
Percent Effect: -7.353%

CSc1ccc(-c2nc(CN3CCC(NC(C)=O)C3)c(C)o2)cc1 (stereo unspecified)
Percent Effect (10 mM as filed; unlikely as a test dose): 76.12% and 85.32% and 90.74%

Cc1cccc(NC2CCN(C(=O)Nc3ccc(F)c(F)c3)CC2)n1
Percent Effect (10 mM as filed; unlikely as a test dose): 48.63% and 63.22% and 54.45%

O=C(c1cc(Cl)c[nH]1)N(CCCO)Cc1cccnc1
Percent Effect: -9.649%

Cc1oc(C)c(C(=O)NCc2ccccc2CN(C)C)c1C
Percent Effect: 1.894%

c1cc(-c2noc(CN3CCc4c(ncn4C4CC4)C3)n2)cs1
Percent Effect (10 mM as filed; unlikely as a test dose): 83.48% and 80.24%

CCN(CC)CCCNCc1cc2cc(C)cc(C)c2[nH]c1=O
Percent Effect: 11.75%

N#Cc1cccc(N2CC3(CCN(C(=O)c4ccncc4)C3)CC2=O)c1.O=C(O)C(F)(F)F (stereo unspecified)
Percent Effect: -19.71%

CCOCCCNC(=O)C1(C)CCC(=O)N1Cc1ccccc1F (stereo unspecified)
Percent Effect: -5.282%

COCCn1ccc2c(C(=O)Nc3nc4c(s3)CCC4)cccc21
Percent Effect (10 mM as filed; unlikely as a test dose): 69.11% and 95.7% and 86.17%

O=C(O)CC(O)(CC(=O)O)C(=O)O.OC1CCN(Cc2ccnc(-c3cccnc3)n2)CC1
Percent Effect: -11.33%

O=C(Nc1ccccc1)c1nn(C2CCS(=O)(=O)C2)c2c1CCCC2 (stereo unspecified)
Percent Effect (10 mM as filed; unlikely as a test dose): 23.34% and 42.14% and 38.32%

Cc1nccn1C1CCCN(C(=O)CCCNc2ncccn2)C1 (stereo unspecified)
Percent Effect: 3.922%

Cc1cc(CN2CCC3(CC2)C(=O)NCCN3CC2CC2)oc1C
Percent Effect: -0.5945%

NC(=O)N1CCC2(CC1)CC(=O)N(CC1CCCO1)c1ccccc12 (stereo unspecified)
Percent Effect: 6.567%

Cc1csc(NC(=O)c2cnc(C3CCCN3)cn2)n1.Cl (stereo unspecified)
Percent Effect (10 mM as filed; unlikely as a test dose): 76.82% and 93.2% and 90.06%

OC(COCc1ccc2c(c1)OCO2)CN1CC(n2cccn2)C1 (stereo unspecified)
Percent Effect: 13.47%

c1ccc(CCN2CCc3c(ncn3C3CC3)C2)nc1
Percent Effect (10 mM as filed; unlikely as a test dose): 67.57% and 58.81%

CSc1ccc(CNC2CCCc3c2cnn3C)cc1.Cl (stereo unspecified)
Percent Effect: 2.328%

O=S(=O)(c1ccccc1)N1CCC[C@]2(C[C@H](OCC3CC3)CO2)C1
Percent Effect: -0.3567%

Cn1ccc(C(=O)NCc2cccc(CN3CCCC3)c2)cc1=O
Percent Effect: 11.38%

O=C(O)C(F)(F)F.O=C(O)C(F)(F)F.O=C1CC2(CCN(Cc3cccnc3)C2)CN1c1ccc2c(c1)OCO2 (stereo unspecified)
Percent Effect: 12.41%

COc1ccc(NC(=O)NC(C)c2nc[nH]n2)cc1 (stereo unspecified)
Percent Effect (10 mM as filed; unlikely as a test dose): -24.45% and -7.709% and -11.14%

NC(=O)CC1CCN(C(=O)NCc2ccc(-c3ccn[nH]3)cc2)CC1
Percent Effect: 2.866%

O=C1CN(c2ccc(CNC(=O)NCc3ccoc3)cc2)CCN1
Percent Effect: 13.47%

Cc1cccc(Nc2cc(C3CCCN(CC(N)=O)C3)ccn2)n1.O=CO.O=CO (stereo unspecified)
Percent Effect (10 mM as filed; unlikely as a test dose): 98.38% and 92.39% and 79.92%

COc1cc(F)c(NCc2nc3ccccc3n2C)cc1OC
Percent Effect (10 mM as filed; unlikely as a test dose): 61.41% and 85.71% and 92.05%

Cc1ccc(CNC2CCCc3c2cnn3C)s1.Cl (stereo unspecified)
Percent Effect (10 mM as filed; unlikely as a test dose): -10.87% and -25.98% and -25.69%

COc1ccc(-c2ccnc(C3CCNCC3)c2)cc1.Cl
Percent Effect: 12.14%

COc1ccccc1CN1CCC2(CCC(C(=O)N(C)C)O2)CC1 (stereo unspecified)
Percent Effect: 9.72%

Oc1nnc(-c2cccs2)c2sc(N3CCCC3)nc12
Percent Effect (10 mM as filed; unlikely as a test dose): -6.906% and -7.819%

CC(C)(C)n1cc(NCc2cscn2)cn1
Percent Effect: 16.3%

CC(C)NC(=O)C1CCN(c2nc3nc[nH]c(=O)c3s2)CC1
Percent Effect: 4.304%

Cc1cccc(Nc2nccnc2C2CCCN(CC(=O)N(C)C)C2)n1 (stereo unspecified)
Percent Effect: 4.997%

COc1ccccc1OCCNC(=O)CN1CCc2cncnc2C1
Percent Effect: -7.271%

Cc1cc(CN(C)C(=O)c2ccc(N(C)C)nc2)no1
Percent Effect: 3.089%

CN(C)c1nc2c(c(=O)[nH]1)Cc1ccccc1OC2
Percent Effect (10 mM as filed; unlikely as a test dose): 9.66% and 16.82%

CCOC(=O)[C@@H]1[C@@H](O)C(=O)N(C)C12CCN(C(=O)c1ccco1)CC2
Percent Effect: 7.177%

Cc1nc(CN2CCOC(Cn3cncn3)C2)nc2ccccc12 (stereo unspecified)
Percent Effect (10 mM as filed; unlikely as a test dose): 1.85% and -1.802% and -10.11%

CCc1n[nH]c(C(=O)NCCn2nccc2C)c1C
Percent Effect (10 mM as filed; unlikely as a test dose): 28.41% and 66.23% and 77.05%

CS(=O)(=O)NC1CCN(C(=O)NCCc2ccccn2)CC1
Percent Effect: -4.021%

Cc1cccc(CNC2CCCc3c2cnn3C)c1.Cl (stereo unspecified)
Percent Effect: -1.28%

COCc1noc(-c2ccc(N3CCCCC3COC)nc2)n1 (stereo unspecified)
Percent Effect (10 mM as filed; unlikely as a test dose): 46.38% and 65.96% and 53.91%

CNc1cncc(C2CCCN2C(=O)c2ccc3c(c2)CCC3)n1 (stereo unspecified)
Percent Effect: 5.523%

COCCOc1ccc(F)cc1NCc1nc2ccccc2n1C
Percent Effect (10 mM as filed; unlikely as a test dose): 8.05% and -7.699% and 5.859%
